From PubChem BioAssay
SENP7 inh = SENP7 protease inhibition; recombinant SENP7, Z-RLRGG-aminoluciferin luminescence, 40 min; Q9BQF6; inhibition, % at 5 µM; hit rate 1.5% among 330,000;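 active = inhibition above about 50% at the single test dose, limit read from the data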;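 note: plate controls were DMSO with enzyme for no effect and no enzyme buffer wells for full effect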
C8 TRAIL sens = sensitizes caspase-8 expressing cells to TRAIL. NB7+C8 cells + TRAIL, ATPlite viability luminescence. inhibition (viability loss, TRAIL sensitization), % at 10 µM. hit rate 1% among 360,000;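 active = compounds causing at least 50% loss of cell viability in the single-dose screen, relative to plate controls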
PPC-1+TRAIL kill = kills PPC-1 cancer cells in the presence of TRAIL; PPC-1 cells + TRAIL, ATPLite viability luminescence; cell killing (% activity), % at 4 µM or 5 µM; hit rate 0.41% among 220,000;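 active = cell killing above 50% in the first pass at 4 µM, then a duplicate retest at 5 µM averaging 50% or more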;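 note: plate controls were cells with TRAIL plus DMSO for no effect and medium-only wells lacking cells for full effect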
SENP8 block-1 = SENP8 (human) protease inhibition | recombinant SENP8, Nedd8 substrate fluorescence | inhibition, % at 20 µM | hit rate 0.64% among 360,000; in the data active = inhibition mostly above about 40%, no sharp cut-off; inactive = mostly below about 27%
Target sequence (Q96LD8 whole entry, looked up): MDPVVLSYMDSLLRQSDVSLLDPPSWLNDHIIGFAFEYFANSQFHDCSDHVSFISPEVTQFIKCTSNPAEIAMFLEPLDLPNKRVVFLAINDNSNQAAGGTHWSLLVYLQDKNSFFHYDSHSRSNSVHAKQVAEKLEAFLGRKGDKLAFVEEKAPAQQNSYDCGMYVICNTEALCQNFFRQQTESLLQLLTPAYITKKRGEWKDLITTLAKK
SENP6 inh = inhibitors of human SENP6 protease; Q9GZR1; Recombinant SENP6 catalytic domain, aminoluciferin luminescence; inhibition, % at 10 µM; hit rate 1.8% among 330,000; AID 2599;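 active = inhibition above about 50% at the single tested dose, limit read from the data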;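 note: plate controls were DMSO wells with enzyme for no effect and DMSO wells lacking enzyme for full effect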
SENP8 block-2 = inhibitors of human SENP8 protease | hit rate 1.2% among 330,000 | inhibition, % at 10 µM | purified SENP8, Z-RLRGG-aminoluciferin cleavage, luminescence | Q96LD8; in the data active = inhibition above about 50%
SENP8 confirm = confirmation of human SENP8 protease inhibitors; shares compounds with SENP7 inh; Recombinant SENP8, Z-RLRGG-aminoluciferin luminescence, 60 min; inhibition, % at 12.5 µM; hit rate 40% among 6,200; AID 488912;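 active = mean inhibition across replicates above about 50%, limit read from the data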
SENP6 conf = human SENP6 inhibition, confirmed | recombinant SENP6, Z-RLRGG-aminoluciferin luminescence | inhibition, % at 12.5 µM | shares compounds with SENP7 inh | hit rate 58% among 6,200
SENP7 conf = confirmation of human SENP7 protease inhibitors; hit rate 69% among 6,200; shares compounds with SENP7 inh; AID 488917; recombinant SENP7, Z-RLRGG-aminoluciferin luminescence, 40 min; inhibition, % at 12.5 µM
Casp3 SENP sel = inhibits human caspase-3 in SENP selectivity test; shares compounds with SENP7 inh; purified caspase-3, Z-DEVD-aminoluciferin luminescence, 60 min; inhibition, % at 12.5 µM; hit rate 60% among 6,200;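 active = mean inhibition above about 50%, limit read from the data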;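 note: plate controls were enzyme with DMSO for no effect and wells without caspase-3 for full effect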
Target sequence (P42574 28-227 limits assumed): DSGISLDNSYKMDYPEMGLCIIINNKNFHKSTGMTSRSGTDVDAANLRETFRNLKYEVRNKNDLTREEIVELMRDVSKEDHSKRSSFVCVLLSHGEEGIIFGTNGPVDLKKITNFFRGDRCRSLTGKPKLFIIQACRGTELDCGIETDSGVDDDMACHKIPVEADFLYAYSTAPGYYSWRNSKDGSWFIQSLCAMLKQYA
Luc interf = luminescence interference (SENP counter-screen); shares compounds with SENP7 inh; Pre-incubated SENP8/Z-RLRGG-aminoluciferin, luciferase luminescence interference; inhibition, % at 12.5 µM; hit rate 39% among 6,200; AID 488919;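 active = mean inhibition above about 50% when retested at one dose, limit read from the data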;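 note: plate controls were DMSO wells with completed reaction for no effect and substrate without enzyme for full effect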
Numbers without * were called inactive; nt = no result given. This is a sample that favours compounds with a hit; in the whole collection about 3% have one here.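 Rule for the calls, unless noted: active = mean inhibition above about 50% in the one-dose retest (limit read from the data); inactive = the rest.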

SMILES | SENP7 inh | C8 TRAIL sens | PPC-1+TRAIL kill | SENP8 block-1 | SENP6 inh | SENP8 block-2 | SENP8 confirm | SENP6 conf | SENP7 conf | Casp3 SENP sel | Luc interf
CCc1sc(C(=O)Nc2nc(C)cs2)cc1C | 65* | 30 | nt | -44 | 85* | 68* | 70* | 69* | 92* | 69* | 69*
COc1cccc(CSc2nc3ccccc3[nH]2)c1 | 81* | 31 | 35 | 5 | 64* | 77* | 0 | 79* | 95* | 80* | 82*
COCCCNC(=O)c1c[nH]c2ccc(S(=O)(=O)N3CCc4ccccc43)cc2c1=O | 11 | 23 | 22 | 2 | -3 | 0 | nt | nt | nt | nt | nt
O=C(Nc1ccc2c(c1)OCO2)c1cc(Cl)ccn1 | 81* | 29 | nt | 4 | 84* | 77* | 81* | 80* | 96* | 88* | 16
O=C(NC1CCCCC1)N1CCN(Cc2nc3ccccc3c(=O)[nH]2)CC1 | -11 | -5 | nt | 31 | 60* | -4 | -5 | -5 | -6 | -4 | -4
CCCCc1ccc(-c2nc(-c3ccncc3)no2)cc1 | 90* | 4 | 14 | 0 | 21 | 83* | 11 | 11 | 9 | -5 | 2
O=C(Nc1cccc(Cl)c1)c1nc[nH]c1C(=O)N1CCc2ccccc2C1 | -8 | -6 | nt | 14 | -16 | -2 | nt | nt | nt | nt | nt
Cc1ccc(NCc2nc3ccccc3n2C)c(C)c1 | 79* | 83* | nt | 12 | 76* | 71* | 83* | 83* | 95* | 88* | 85*
Clc1ccccc1CONc1ncnc2nonc12 | 36 | 2 | 23 | 21 | 62* | 34 | 39 | 33 | 71* | 53* | 61*
CC(=O)/C(N=Nc1ccc(SC(F)F)cc1)=C(\C)O | 48 | -4 | 11 | 24 | 66* | 45 | 46 | 64* | 60* | 62* | 39
Cc1ccc(C(=O)O/N=C(\N)c2ccccn2)cc1C | 98* | 81* | nt | 19 | 98* | 93* | 95* | 95* | 101* | 96* | 86*
COc1ccc(CCN2C(=O)COc3ccccc3C2C(=O)Nc2c(C)cccc2C)cc1OC (stereo not drawn) | nt | 6 | nt | 4 | nt | nt | nt | nt | nt | nt | nt
O=C(COC(=O)c1cc(S(=O)(=O)N2CCOCC2)ccc1Cl)NCc1ccc2c(c1)OCO2 | 5 | 0 | nt | 1 | 2 | 4 | nt | nt | nt | nt | nt
COc1ccc(C(=O)NCCCn2cccn2)cc1OC1CCN(C(C)=O)CC1 | 5 | -4 | nt | 0 | 1 | 2 | nt | nt | nt | nt | nt
COc1ccc(C(=O)Nc2ccc(N3CCCC3)cc2)cc1OC | 19 | 22 | nt | -11 | 94* | 95* | 88* | 98* | 102* | 98* | 89*
CCc1ccc(-c2nc(-c3ccncc3)no2)cc1 | 90* | 23 | 18 | 26 | 87* | 80* | 84* | 88* | 97* | 80* | 67*
CCN(C(=S)Nc1cccnc1)c1ccccc1 | 11 | 2 | -7 | 12 | 7 | -2 | nt | nt | nt | nt | nt
CCCOC(=O)c1ccc(NC(=O)c2ccoc2C)cc1 | 93* | 15 | 26 | 17 | 95* | 89* | 94* | 95* | 101* | 92* | 66*
Cc1ccc(N=Nc2ccc(O)c3ncccc23)cc1C | -20 | 35 | 13 | 26 | -20 | 0 | nt | nt | nt | nt | nt
O=C(O)CC1(CC(=O)Nc2ccccc2Br)CCCC1 | 11 | 0 | nt | 29 | -3 | -16 | nt | nt | nt | nt | nt
Clc1ccc2nc(-c3ccccc3)c(CC3CCCCC3)n2c1 | nt | 9 | nt | -123 | nt | nt | nt | nt | nt | nt | nt
